Among the data in PubChem BioAssay (NCATS) are Potency, outcome and activity, negative = inhibition values, retold here.

Inconclusive results are not listed. A number with no mark means an inactive call. Active and inactive are the calls of the source. The call rests on the fitted dose curve; in most records, active means well fitted curve in the direction sought with a large enough effect; inconclusive means small, poorly fitted or top-dose-only effect, or another doubt; inactive means no such curve, though single readings can be large; an effect the other way counts as inactive or inconclusive.

In assay [1] the target is Metallo-beta-lactamase type 2 (Klebsiella pneumoniae) (UniProt C7C422). Description: qHTS to identify inhibitors of the New Delhi Metallo-beta-lactamase (NDM): assay validation screen against the NCATS LOPAC Collection (AID 1794843).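 Further: nitrocefin turnover by NDM-1 measured as 485 nm absorbance at plateau; on the % scale 0 is the no-effect control and ±100 the full control effect.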 In outline:
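Nitrocefin hydrolysis (50 uM substrate stock) by NDM-1, 2 nM final, was followed by 485 nm absorbance after compound preincubation; buffer was 50 mM HEPES pH 7.0, 1 uM ZnSO4, 0.01% Tween20.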
On the technique in general: Quantitative high-throughput screening tests each substance at several concentrations.

Assay [2] has as its target Glutathione peroxidase 1 (Homo sapiens) (UniProt P07203). Description: Primary qHTS Assay for Inhibitors of Recombinant Selenoprotein Glutathione Peroxidase 1 (GPX1) (AID 1845191). Further: nearly all actives have a fitted effect of over 65% in size. On activity, negative = inhibition: on the % scale 0 is the no-effect control and ±100 the full control effect. The method, boiled down:
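GR-coupled readout: NADPH consumption tracked by fluorescence, ex 340/em 450 nm, at t=0 and after 15 min at RT. Final mix 10 nM GPX1, 1 mM GSH, 0.5 mM CHP, 0.5 mM NADPH, 100 nM GR, 0.01% BSA, following 30 min enzyme–compound preincubation.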

Assay [3] concerns the target Phospholipid hydroperoxide glutathione peroxidase GPX4 (Homo sapiens) (UniProt P36969). Description: Primary qHTS Assay for Inhibitors of Recombinant Selenoprotein Glutathione Peroxidase 4 (GPX4) (AID 1845192). Further: nearly all actives have a fitted effect of over 65% in size. As to conditions: outcome: dose series up to 50 µM unless noted. In outline:
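Steps: GPX4 plus compound, 30 min RT; add GR/GSH/NADPH master mix; start with cumene hydroperoxide; read 340/450 nm fluorescence at 0 and 15 min. Finals were 200 nM GPX4, 1 mM GSH, 0.5 mM CHP, 0.5 mM NADPH, 100 nM GR.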

Another assay relates to 3D7. Description: qHTS profiling for inhibitors of Plasmodium falciparum proliferation (AID 504749). Further: nearly all actives have a fitted effect of over 60% in size. Further: potency means the concentration at half of the fitted maximal effect.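 On activity, negative = inhibition: 0% = DMSO vehicle and full inhibition = artemisinin control.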 As to conditions: P. falciparum in erythrocytes, SYBR Green DNA, 72 h; series mostly up to 28.7 µM. The method, boiled down:
(§1)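 Each compound contacts P. falciparum-infected red blood cells for 72 h at 37 C; lysis buffer (Tris, EDTA, saponin, Triton X, SYBR Green I) is added and fluorescence measured next morning; values normalized to controls.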

A further assay relates to 7G8. The description is as above. To be noted: P. falciparum in erythrocytes, SYBR Green DNA, 72 h; series mostly up to 28.7 µM. In outline: as §1
The next assay concerns AA1029. The assay is described as above. As to conditions: P. falciparum in erythrocytes, SYBR Green DNA, 72 h; series mostly up to 28.7 µM. In outline:
as §1

Another assay concerns AS120. Described as above. To be noted: P. falciparum in erythrocytes, SYBR Green DNA, 72 h; series mostly up to 28.7 µM. In outline: as §1
The next assay deals with ATS189. The description is as above. As to conditions: P. falciparum in erythrocytes, SYBR Green DNA, 72 h; series mostly up to 28.7 µM. In outline:
as §1

The subject of another assay is CP191. The description is as above. To be noted: P. falciparum in erythrocytes, SYBR Green DNA, 72 h; series mostly up to 28.7 µM. In outline: as §1
Assay in assay [4]: as above
As to conditions: P. falciparum in erythrocytes, SYBR Green DNA, 72 h. In outline:
as §1

In a further assay the test system is ATS95. Described as above. As to conditions: P. falciparum in erythrocytes, SYBR Green DNA, 72 h; series mostly up to 28.7 µM. In outline: as §1
Another assay deals with C2A. The assay is described as above. To be noted: P. falciparum in erythrocytes, SYBR Green DNA, 72 h; series mostly up to 28.7 µM. In outline: as §1
A further assay concerns CP185. The assay is described as above. As to conditions: P. falciparum in erythrocytes, SYBR Green DNA, 72 h; series mostly up to 28.7 µM. In outline: as §1
The next assay concerns CP192. Described as above. To be noted: P. falciparum in erythrocytes, SYBR Green DNA, 72 h; series mostly up to 28.7 µM. The method, boiled down:
as §1

The next assay concerns CP194. The description is as above. To be noted: P. falciparum in erythrocytes, SYBR Green DNA, 72 h; series mostly up to 28.7 µM. The method, boiled down: as §1
Setting [5] is: at 12.8 µM (top of the series), parasite line A.
Where [6] appears, read: at 28.7 µM (top of the series), parasite line A.
Where [7] appears, read: at 28.7 µM (top of the series), parasite line B.

Sequence of Glutathione peroxidase 1 (Homo sapiens) (P07203 whole entry, looked up): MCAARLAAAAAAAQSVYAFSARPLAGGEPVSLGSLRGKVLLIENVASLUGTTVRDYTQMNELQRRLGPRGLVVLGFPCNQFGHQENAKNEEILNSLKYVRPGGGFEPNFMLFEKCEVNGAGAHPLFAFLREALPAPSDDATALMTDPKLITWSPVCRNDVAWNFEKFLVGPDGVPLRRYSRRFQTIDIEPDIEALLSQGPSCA
Sequence of Phospholipid hydroperoxide glutathione peroxidase GPX4 (Homo sapiens) (P36969 whole entry, looked up): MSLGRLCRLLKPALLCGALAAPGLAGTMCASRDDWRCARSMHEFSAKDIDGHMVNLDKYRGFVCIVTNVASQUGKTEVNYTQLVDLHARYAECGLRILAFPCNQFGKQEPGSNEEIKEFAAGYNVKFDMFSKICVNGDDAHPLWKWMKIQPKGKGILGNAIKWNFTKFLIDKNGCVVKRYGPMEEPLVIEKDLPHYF
Sequence of Metallo-beta-lactamase type 2 (Klebsiella pneumoniae) (C7C422 whole entry, looked up): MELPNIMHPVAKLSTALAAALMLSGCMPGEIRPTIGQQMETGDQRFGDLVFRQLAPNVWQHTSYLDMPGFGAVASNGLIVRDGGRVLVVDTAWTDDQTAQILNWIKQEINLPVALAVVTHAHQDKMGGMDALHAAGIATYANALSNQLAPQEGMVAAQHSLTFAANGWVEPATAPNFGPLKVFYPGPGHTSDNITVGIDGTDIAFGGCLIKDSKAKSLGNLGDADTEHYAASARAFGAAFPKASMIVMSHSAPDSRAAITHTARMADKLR

Take `COc1cc(C(=O)OCCCN2CCCN(CCCOC(=O)c3cc(OC)c(OC)c(OC)c3)CC2)cc(OC)c1OC`: the Potency entry in assay [1] and in assay [2] was “inactive” in each case. Also, the outcome in assay [3] was inactive. The Potency in the assay with 3D7 is 11.2 µM (active); in the assay on 7G8 it was 8.91 µM (active); in the assay on AA1029, 11.2 µM (active); in the assay with AS120, 10 µM (active); in the assay on ATS189, 8.91 µM (active); with CP191 it was 12.6 µM (active).

Consider `CCCCNc1ccc(C(=O)OCCN(C)C)cc1`, for which the Potency entry (in assay [1]; in assay [2]; in the assay on 3D7; in the assay with 7G8; in the assay on AA1029; with AS120) was “inactive” throughout. Further, the Potency entry in the assay on ATS95, in the assay on C2A, with CP185, in the assay with CP191 and in the assay with CP192 was “inactive” each time. For the same molecule, the outcome in [3] was inactive. In addition, the activity, negative = inhibition in assay [4] (setting [5]) is 20%.

Consider `CN1C[C@H](C(=O)N[C@]2(C)O[C@@]3(O)[C@@H]4CCCN4C(=O)[C@H](Cc4ccccc4)N3C2=O)C[C@@H]2c3cccc4[nH]cc(c34)C[C@H]21`, for which the Potency result in assay [1] and in [2] was “inactive” in each case. In assay [3], the result was inactive. The Potency with CP194 is 12 µM (active).

Turning to `CC(C(=O)O)c1ccc(CC2CCCC2=O)cc1` (stereo not drawn), the Potency result (in assay [1]; in the assay with 3D7; with 7G8; with AA1029; in the assay on AS120; with ATS189) was “inactive” throughout. Also, the Potency entry in the assay on ATS95, in the assay on C2A, in the assay with CP185, in the assay with CP191, with CP192 and in the assay with CP194 was “inactive” throughout. Besides, the outcome in [3] was inactive. Further, the activity, negative = inhibition was 0.257% in assay [4] (setting [6]) and 5.29% in [4] (setting [7]).

As to `CN/C(=C\[N+](=O)[O-])NCCSCc1ccc(CN(C)C)o1`, the Potency entry in assay [1] is “inactive”. Further, the outcome in [3] was inactive.

For the molecule `OCCN1CCN(CCCN2c3ccccc3C=Cc3ccccc32)CC1`, the Potency entry in assay [1] and in assay [2] was “inactive” in each case. The Potency in assay [4] (parasite line A) is 8.91 µM (active); in assay [4] (parasite line B) it was 11.2 µM (active); in the assay on 3D7 it was 11.2 µM (active); with 7G8 it was 2 µM (active); in the assay on AA1029 it was 4.47 µM (active); in the assay with AS120, 4.47 µM (active). Also, the Potency in the assay on ATS189 is 5.01 µM (active); in the assay on ATS95, 5.01 µM (active); with C2A it was 11.2 µM (active); in the assay on CP185, 12.6 µM (active); in the assay on CP191, 4.47 µM (active); with CP192, 10.7 µM (active). Also, the Potency in the assay with CP194 was 7.57 µM (active).

As for `O=C1NCN(c2ccccc2)C12CCN(CCCC(c1ccc(F)cc1)c1ccc(F)cc1)CC2`, the Potency result in assay [1] and in assay [2] was “inactive” in each case. The Potency in assay [4] (parasite line A) is 3.16 µM (active); in assay [4] (parasite line B), 7.94 µM (active); in the assay with 3D7, 3.55 µM (active); in the assay on 7G8 it was 3.16 µM (active); in the assay with AA1029, 5.01 µM (active); in the assay with AS120, 4.47 µM (active). In addition, the Potency in the assay with ATS189 was 10 µM (active); with ATS95 it was 8.91 µM (active); with C2A it was 7.08 µM (active); in the assay on CP185, 10 µM (active); with CP191 it was 5.62 µM (active).

As to `Cc1nc2c([nH]1)c(=O)n(C)c(=O)n2Cc1ccco1`, the Potency entry (in assay [1]; in [2]; with 3D7; in the assay on 7G8; in the assay with AA1029; with AS120) was “inactive” throughout. Further, the Potency result in the assay on ATS189, in the assay on ATS95, in the assay on C2A, in the assay on CP185, in the assay on CP191 and with CP192 was “inactive” throughout. The Potency result in the assay on CP194 is “inactive”. For the same molecule, the activity, negative = inhibition in assay [4] (setting [6]) is -3.89%; in [4] (setting [7]) it was -2.06%.

For the molecule `C[n+]1cc2c3c(ccc2c2ccc4cc5c(cc4c21)OCO5)OCO3`, the Potency result (in assay [1]; in assay [2]; in the assay on AA1029; in the assay on AS120; in the assay with ATS95; in the assay with C2A) was “inactive” each time. The Potency entry in the assay on CP185, in the assay on CP192 and in the assay with CP194 was “inactive” each time. In [3], the result was inactive. The activity, negative = inhibition in assay [4] (setting [6]) is -18.2%; in [4] (setting [7]) it was -15.2%.

Turning to `CCN(CC)CCNC(=O)c1cc(S(C)(=O)=O)ccc1OC`, the Potency result (in [1]; in assay [2]; with 3D7; in the assay with 7G8; in the assay on AA1029; in the assay on AS120) was “inactive” in each case. Moreover, the Potency entry in the assay on ATS189, in the assay with ATS95, in the assay with C2A, in the assay with CP185 and in the assay on CP191 was “inactive” each time. The activity, negative = inhibition is 11.8% in assay [4] (setting [5]) and 10.3% in assay [4] (at 12.8 µM (top of the series), parasite line B).

Turning to `CC1=NS(=O)(=O)c2cc(Cl)ccc2N1`, the Potency result (in [1]; in assay [2]; in the assay on 3D7; in the assay on 7G8; in the assay with AA1029; in the assay on ATS189) was “inactive” each time. The Potency result in the assay on ATS95, in the assay with C2A, in the assay on CP192 and in the assay on CP194 was “inactive” in each case. The result in [3] was inactive. Moreover, in assay [4] (setting [6]), the activity, negative = inhibition is -21.1%.

For `c1cc(CN2CCCCC2)cc(OCCCNc2nc3ccccc3s2)c1`, the Potency entry in assay [1] and in [2] was “inactive” in each case. The Potency with 7G8 is 6.31 µM (active); with AS120, 5.01 µM (active); with ATS95, 7.94 µM (active).
